Test results: PubChem BioAssay (NCATS)
Records with an inconclusive call do not appear. Activity calls are given as the source filed them. Calls come from the whole dose curve; as a rule, active = well fitted curve in the direction sought with a large enough effect; inconclusive = small, poorly fitted or top-dose-only effect, or another doubt; inactive = no such curve, though single readings can be large; an effect the other way counts as inactive or inconclusive.

Columns and labels:
MKL-1 = test: qHTS assay to identify novel small-molecules to repurpose for Merkel cell carcinoma treatment (AID 1296009); details: MCC and control cell lines, CellTiter-Glo viability, 72 h; series mostly up to 46 µM; note: nearly all actives have a fitted effect of over 60% in size; note: potency is the fitted concentration of half-maximal effect
In short: (§1)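 72 hr, 37 degree celsius; NPC 8-pt / MIPE 11-pt dose response; compound pinned in DMSO; CellTiter-Glo, 10 min RT, luminescence; normalized to no-cell and DMSO controls.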

MKL-2 = test: as above; details: MCC and control cell lines, CellTiter-Glo viability, 72 h; series mostly up to 46 µM
In short: as §1

NIH3T3 = test: as above; details: MCC and control cell lines, CellTiter-Glo viability, 72 h; series mostly up to 44.8 µM
In short: as §1

UISO = test: as above; details: MCC and control cell lines, CellTiter-Glo viability, 72 h; series mostly up to 46 µM
In short: as §1

WaGa = test: as above; details: MCC and control cell lines, CellTiter-Glo viability, 72 h; series mostly up to 46 µM
In short: as §1

C33A = test: Primary qHTS to identify gynecologic anti-cancer compounds using libraries of approved drugs and bioactive compounds (AID 1345084); details: Gynecologic cancer cell panel viability, ATPlite luminescence, 48 h; series mostly up to 57.5 µM; note: nearly all actives have a fitted effect of over 55% in size
In short: (§2)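 Cytotoxicity screen measuring ATP content by luciferase luminescence. Each compound is applied at five concentrations for 48 h at 37 C with 5% CO2.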

CAOV3 = test: as above; details: Gynecologic cancer cell panel viability, ATPlite luminescence, 48 h; series mostly up to 57.5 µM
In short: as §2

CASKI = test: as above; details: Gynecologic cancer cell panel viability, ATPlite luminescence, 48 h; series mostly up to 57.5 µM
In short: as §2

Es-2 = test: as above; details: Gynecologic cancer cell panel viability, ATPlite luminescence, 48 h; series mostly up to 57.5 µM
In short: as §2

HeLa = test: as above; details: Gynecologic cancer cell panel viability, ATPlite luminescence, 48 h; series mostly up to 57.5 µM
In short: as §2

Measured: Potency

Cc1ccc(C2=Nc3ccc(Cl)cc3OC2)cc1
active: MKL-1 14.8 µM

COc1ccc(-c2cc(=O)c3c(O)cc(O[C@@H]4O[C@H](CO[C@@H]5O[C@@H](C)[C@H](O)[C@@H](O)[C@@H]5O)[C@@H](O)[C@H](O)[C@@H]4O)cc3o2)cc1O
inactive: MKL-1 | MKL-2 | NIH3T3 | UISO | WaGa

Cc1cc2nc3c(=O)[nH]c(=O)nc-3n(CC(O)C(O)C(O)CO)c2cc1C (stereo not given)
inactive: MKL-1 | MKL-2 | NIH3T3 | UISO | WaGa

Cc1nc(NC(=O)N2CCC[C@@H]2C(N)=O)sc1-c1csc(C(C)(C)C)n1
inactive: MKL-1 | MKL-2

Cc1ccc2c(=O)c3cccc(CC(=O)O)c3oc2c1C
inactive: MKL-1 | MKL-2 | NIH3T3 | UISO | WaGa

CC(NCCc1ccc(O)cc1)C(O)c1ccc(O)cc1 (stereo not given)
inactive: MKL-1 | MKL-2 | NIH3T3 | UISO | WaGa

Clc1ccc(COC(Cn2ccnc2)c2ccc(Cl)cc2Cl)c(Cl)c1 (stereo not given)
inactive: MKL-1 | MKL-2

Cc1ccc(NC(=O)c2ccc(CN3CCN(C)CC3)cc2)cc1Nc1nc(-c2cccnc2)cs1
inactive: MKL-1

CCC(c1ccc(O)cc1)C(CC)c1ccc(O)cc1 (stereo not given)
inactive: MKL-1 | MKL-2 | NIH3T3 | UISO

CCOC(=O)[C@H](CCc1ccccc1)N[C@@H](C)C(=O)N1CCCC1C(=O)O (stereo not given in full)
inactive: MKL-1 | MKL-2 | NIH3T3 | UISO | WaGa

OC1CCC(Nc2ncc3nc(Nc4c(F)cc(F)cc4F)n([C@@H]4CCOC4)c3n2)CC1 (stereo not given in full)
inactive: MKL-1 | MKL-2 | NIH3T3 | UISO | WaGa

CC[C@H](C)n1cc(C)c2c(C(=O)NCc3c(C)cc(C)[nH]c3=O)cc(-c3ccc(N4CCNCC4)nc3)cc21
inactive: MKL-1 | MKL-2 | NIH3T3 | UISO | WaGa

OC[C@H]1O[C@@H](Oc2ccc(O)cc2)[C@H](O)[C@@H](O)[C@H]1O
inactive: MKL-1 | MKL-2 | NIH3T3 | UISO | WaGa

CCCCN(CCCC)CC(O)c1cc(Cl)cc2c1-c1ccc(Cl)cc1C2=Cc1ccc(Cl)cc1 (stereo not given)
inactive: MKL-1 | MKL-2 | NIH3T3 | UISO | WaGa

COc1cccc(OC)c1-c1cc(C(=O)NC2(C(=O)O)C3CC4CC(C3)CC2C4)nn1-c1ccnc2cc(Cl)ccc12 (stereo not given)
inactive: MKL-1 | MKL-2 | NIH3T3 | UISO | WaGa

CN1[C@H]2CC[C@H]1CC(OC(=O)c1c[nH]c3ccccc13)C2 (stereo not given in full)
inactive: MKL-1 | MKL-2 | NIH3T3 | UISO | WaGa

Cc1cc(OCCCS(C)(=O)=O)cc(C)c1-c1cccc(COc2ccc3c(c2)OC[C@H]3CC(=O)O)c1
inactive: MKL-1

CCN(CC)CCCCNc1nc2cc(Cl)c(Cl)cc2nc1-c1ccc(-c2cccs2)s1
active: MKL-1 23.5 µM | MKL-2 14.8 µM

COc1nc(C)cnc1NS(=O)(=O)c1cccnc1-c1ccc(-c2nnco2)cc1
inactive: all assays above

C[C@H]1O[C@@H](n2cc(F)c(=O)[nH]c2=O)[C@H](O)[C@H]1O
inactive: MKL-1 | MKL-2

CCC(=C(CC)c1ccc(O)cc1)c1ccc(O)cc1
inactive: MKL-1

C[C@H]1COC2=C1C(=O)C(=O)c1c2ccc2c1CCCC2(C)C
inactive: MKL-1 | MKL-2 | NIH3T3 | UISO | WaGa

COc1cc(C=CC(=O)O)ccc1O
inactive: MKL-1 | MKL-2 | NIH3T3 | UISO | WaGa

CCC[C@@H](NC(=O)[C@@H]1[C@H]2CCC[C@@H]2CN1C(=O)[C@@H](NC(=O)[C@@H](NC(=O)c1cnccn1)C1CCCCC1)C(C)(C)C)C(=O)C(=O)NC1CC1
inactive: MKL-1 | MKL-2 | NIH3T3 | UISO | WaGa

CC(C)Oc1cc(Nc2nc(N[C@@H](C)c3ccc(F)cn3)ncc2Cl)[nH]n1
inactive: MKL-1 | MKL-2

CC(=O)N1CCN(c2ccc(OCc3nn(C)c(C)c3-c3cccc4c(CCCOc5cc(C)c(Cl)c(C)c5)c(C(=O)O)n(Cc5cccnc5)c34)cc2)CC1
active: MKL-2 14.8 µM | WaGa 11.8 µM
inactive: MKL-1 | NIH3T3 | UISO

COc1ccc(-c2oc3c(CC=C(C)C)c(O)cc(O)c3c(=O)c2O)cc1
inactive: MKL-1 | MKL-2 | NIH3T3 | UISO | WaGa

Cc1cc(NC(=O)Nc2ccc(N(C)C)cc2)c2cc(F)cc(F)c2n1
inactive: MKL-1 | MKL-2 | NIH3T3 | UISO | WaGa

CN1CCN2c3ncccc3Cc3ccccc3C2C1 (stereo not given)
inactive: MKL-1 | MKL-2 | NIH3T3 | UISO | WaGa

CN(C)CCOc1ccc(C(=C(CCCl)c2ccccc2)c2ccccc2)cc1
inactive: MKL-1 | MKL-2 | NIH3T3 | UISO | WaGa

CC[C@]1(O)C[C@H]2CN(CCC3=c4ccccc4=N[C]3[C@@](C(=O)OC)(c3cc4c(cc3OC)N(C)[C@H]3[C@@](O)(C(N)=O)[C@H](O)[C@]5(CC)C=CCN6CC[C@]43[C@@H]65)C2)C1
active: MKL-1 0.0037 µM | MKL-2 0.0469 µM

Cc1cnc(-c2cc(N3CCN(C(=O)CCS(C)(=O)=O)CC3)ncc2Cl)c(C)c1
inactive: all assays above

C[C@@]1(c2cc(-c3cncnc3)c(F)cc2F)CCSC(N)=N1
inactive: all assays above
